Screening data from PubChem.
This is a sample that favours compounds with a hit; in the whole collection about 6% have one here.
PLK1 PBD inh – inhibitors of human PLK1 polo-box domain binding. P53350. Plk1 PBD binding of FITC phosphopeptide, fluorescence polarization. Potency, µM, hits mostly inhibitors. actives 2.8% (n = 360,000). AID 720504; note: series mostly up to about 57 µM; nearly all actives have a fitted effect of over 65% in size
Target sequence (P53350 whole entry, looked up, the tested form may be a part): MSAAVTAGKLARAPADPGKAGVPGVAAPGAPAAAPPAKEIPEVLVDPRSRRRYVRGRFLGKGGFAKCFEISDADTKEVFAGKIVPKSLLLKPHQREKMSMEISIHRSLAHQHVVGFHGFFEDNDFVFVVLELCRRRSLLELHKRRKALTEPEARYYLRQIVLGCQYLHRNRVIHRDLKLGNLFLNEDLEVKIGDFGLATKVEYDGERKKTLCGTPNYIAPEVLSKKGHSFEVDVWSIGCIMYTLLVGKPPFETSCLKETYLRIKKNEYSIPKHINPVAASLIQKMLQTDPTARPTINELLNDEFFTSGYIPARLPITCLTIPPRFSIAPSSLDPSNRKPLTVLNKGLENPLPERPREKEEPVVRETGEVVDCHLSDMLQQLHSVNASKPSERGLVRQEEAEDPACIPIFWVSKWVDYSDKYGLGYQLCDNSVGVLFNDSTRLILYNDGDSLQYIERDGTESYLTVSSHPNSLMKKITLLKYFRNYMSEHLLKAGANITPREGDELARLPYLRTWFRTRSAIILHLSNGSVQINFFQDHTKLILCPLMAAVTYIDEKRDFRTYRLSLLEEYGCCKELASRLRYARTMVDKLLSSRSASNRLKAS
Tau ThT inhib – blocks human tau fibril formation measured by thioflavin T | P10636 | Potency, µM (top dose mostly 57.4 µM), usual class: inhibitors | actives 2.1% (n = 270,000) | recombinant tau K18 P301L, heparin-induced fibrillization, ThT fluorescence; note: nearly all actives have a fitted effect of over 55% in size
Target sequence (P10636 561-689 P618L limits assumed): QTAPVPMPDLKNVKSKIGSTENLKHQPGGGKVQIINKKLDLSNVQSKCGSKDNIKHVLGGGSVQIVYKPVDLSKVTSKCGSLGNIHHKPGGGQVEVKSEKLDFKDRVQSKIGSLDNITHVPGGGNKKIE
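Aggregation was driven by heparin (20 uM final) acting on recombinant tau […] bearing P301L in 100 mM sodium acetate pH 7; fibrils were detected with Thioflavin T.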
Tau fluor counter – counter-screen for tau fibril formation inhibitors; AID 1463; tau K18 P301L Alexa594 fluorescence, heparin fibrillization; actives 0.93% (n = 280,000); Potency, µM (series often up to 57.7 µM); note: nearly all actives have a fitted effect of over 55% in size
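Human tau K18 P301L (15 uM unlabeled, 0.24 uM Alexa 594-labeled) in 100 mM sodium acetate pH 7 with 20 uM heparin, 6 hr at 37 C. ThT 30 uM added, 1 hr ambient; Alexa 594 FP and total fluorescence read at 555/632 nm.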
Sfp inh – blocks B. subtilis Sfp PPTase activity | Potency, µM, actives largely listed as inhibitors | Q9F4F7 | AID 1490 | Biochemical Sfp PPTase activity, qHTS | actives 3.5% (n = 310,000);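 note: the enzyme is Sfp with the accession as filed and its product quenches rhodamine fluorescence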
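After 15 min at room temperature with compound, 15 nM Sfp received 5 uM rhodamine-CoA plus 12.5 uM BHQ-2-ybbR (50 mM Hepes pH 7.6, 10 mM MgCl2). Rate came from the fluorescence difference over 30 min, ex 525/em 598 nm.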
Tau fibril FP – blocks human tau fibril formation measured by polarization; actives 0.39% (n = 280,000); AID 1468; Potency, µM (series often up to 57.7 µM), most hits filed as inhibitors; K18 P301L tau heparin fibrillization, Alexa594 FP, 6 h; note: nearly all actives have a fitted effect of over 55% in size
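Read-out: fluorescence polarization of Alexa 594-labeled tau (0.24 uM), 555 nm excitation, 632 nm emission. Mixtures held 15 uM unlabeled K18 P301L, compound and 20 uM heparin, pH 7 acetate buffer, incubated 6 hr at 37 C.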
VDR inh – blocks the human vitamin D receptor; Potency, µM, usual class: inhibitors; actives 0.93% (n = 400,000); P11473; VDR-SRC2-3 peptide fluorescence polarization, 2 h; AID 504847
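Two reagent solutions held at 4 deg C in the dark were dispensed, compounds pinned at 23 nl, and the mixture incubated 2 h at room temperature. Read-out: fluorescence polarization of VDR–SRC2-3 peptide binding.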
A number is an active result; i = inactive; ? = inconclusive; nt = not tested or not shown; [ ] = dose if it differs, or a comment. Calls come from the whole dose curve; as a rule, active = well fitted curve in the direction sought with a large enough effect; inconclusive = small, poorly fitted or top-dose-only effect, or another doubt; inactive = no such curve, though single readings can be large; an effect the other way counts as inactive or inconclusive.

SMILES | PLK1 PBD inh | Tau ThT inhib | Tau fluor counter | Sfp inh | Tau fibril FP | VDR inh
Nc1sc(-c2ccccc2)cc1C(=O)N/N=C/c1ccc(Cl)cc1 | i | 3.98µM | 14.1µM[quencher] | i | i | i
COc1ccc(C2=NN(C(=O)c3cccs3)C(c3ccccc3O)C2)cc1 (stereo not drawn) | i | i | i | i | i | i
COCCn1c(C)cc(C2=NNC(=NC(C)(C)C)SC2)c1C | ? | ? | i | i | ? | i
COc1ccc(/C=C/C(=O)Nc2ccc3nc4c(c(Nc5ccccc5OC)c3c2)CCCC4)cc1 | nt | 10µM | ? | nt | ? | i
COc1cccc(Nc2ncc3nc(-c4cn(C)c5ccccc45)c(=O)n(C[C@H]4CCCO4)c3n2)c1 | nt | nt | nt | i | nt | i
O=c1cc(CN2CCN(Cc3ccccc3)CC2)c2ccc(O)c(O)c2o1 | i | nt | nt | 79µM | nt | i
CC(C)c1ccc(NC(=O)CSC2=Nc3ccccc3C3=NC(CCC(=O)NCc4cccs4)C(=O)N23)cc1 (stereo not drawn) | nt | ? | i | nt | i | i
Cc1cc(C)cc(N=Cc2[nH]c3ccc(Br)c(Cl)c3c2O)c1 | i | ? | ? | i | i | i
COc1cccc(/C=C2/C(=O)NN(c3ccc(C)c(C)c3)C2=O)c1 | 6µM | nt | nt | i | nt | 79µM
CC(=O)OCC(=O)[C@]1(O)C(OC(C)=O)CC2C3CCC4=CC(=O)C=C[C@@]4(C)[C@]3(F)C(O)C[C@]21C (stereo partly drawn) | nt | i | i | i | i | i
CC(=O)Nc1ccc(S(=O)(=O)NCCC(=O)NCc2ccco2)cc1 | i | nt | nt | nt | nt | nt
CN(Cc1ccc(Cl)c(Cl)c1)C(=O)C1CSC2(C)CCC(=O)N12 (stereo not drawn) | i | nt | nt | nt | nt | i
COc1cccc([C@@H]2Oc3ccc(OC)cc3/C(=N/OC[C@@H](C)[C@H](OCc3ccccc3)C(C)C)[C@@H]2O)c1 | nt | i[11.5 µM] | i[11.6 µM] | i | i[11.6 µM] | nt
COc1ccccc1-c1noc(CCC(=O)Nc2cc(C(F)(F)F)ccc2Cl)n1 | i | i | i | 18µM | i | i
Cc1cc(NS(=O)(=O)c2ccc(NC(=O)CCCOc3cccc(C)c3C)cc2)no1 | i | nt | nt | i | nt | i
CC(C)CCNC(=O)C1(C)CCN1Cc1ccc2ccccc2c1 (stereo not drawn) | i | nt | nt | nt | nt | nt
CC(C)CC(=O)NC(=S)Nc1sc2c(c1C(N)=O)CCC2 | ? | i | i | i | ? | i
CC1Cc2ccccc2N1C(=O)COC(=O)CCc1nc2ccccc2c(=O)[nH]1 (stereo not drawn) | 4.2µM | i | i | i | i | ?
Clc1ccc(OCCCNCc2ccccc2)c2ccccc12 | i | nt | nt | 56.2µM | nt | i
O=C(COC(=O)C1CCN(S(=O)(=O)c2cccs2)CC1)Nc1ccc(F)cc1F | i | i | i | i | i | i
COc1ccc(NC(=S)NC(NC(=O)C(C)C)C(Cl)(Cl)Cl)c([N+](=O)[O-])c1 (stereo not drawn) | 26.7µM | i | i | i | i | i
COc1ccc([N+](=O)[O-])cc1N(CC(=O)N1CCN(Cc2ccccc2)CC1)S(C)(=O)=O | 12µM | nt | nt | i | nt | 50µM
CN(C)/N=C/C=C1\CC/C(=C\c2ccc(Br)cc2)C1=O | i | 0.89µM | ? | i | i | i
O=[N+]([O-])C(=C1Nc2ccccc2N1)C(Cl)=C(Cl)Cl | i | ? | i | 89µM | ? | ?
CC(=O)Oc1ccccc1Cn1c(C)c(C(=O)N(C)Cc2ccc(F)cc2)sc1=O | i | nt | nt | nt | nt | nt
SMILES | PLK1 PBD inh | Tau ThT inhib | Tau fluor counter | Sfp inh | Tau fibril FP | VDR inh
N#CC1=C(N)SC(N)=C(C#N)C1c1c(Cl)cccc1Cl | ? | ? | i | 7.1µM | i | ?
COC(=O)NCC12CC3CC(C1)CC(CNC(=O)OC)(C3)C2 | 12µM | i | i | i | i | i
COc1cccc(-n2nnc3c(=O)n(Cc4ccc(Br)cc4)cnc32)c1 | i | i | i | 35µM | ? | i
CC1=CC(C)(C)NC(=S)N1c1cccc2cc(S(=O)(=O)O)ccc12 | 27µM | 32µM | i | 20µM | ? | i
[O-]/C(=C(\C(=S)Nc1ccc(Cl)cc1)[n+]1ccccc1)c1ccc(OC(F)F)cc1 | ? | ? | i | 50.1µM | i | ?
O=C(CN1CCC(Cc2ccccc2)CC1)N1CCc2ccccc2C1 | 27µM | i | i | i | i | i
Cc1ccc(S(=O)(=O)N2[C@@H](c3ccc(C(C)C)cc3)C(C(=O)O)=C[C@H]2C(C)(C)C)cc1 | ? | nt | nt | nt | nt | i
Cc1cc(O)c(CN(C)C)c2c1C(=O)/C(=C/c1ccco1)O2 | i | nt | nt | i | nt | i
C/C(=N\NC(=O)C(O)c1ccccc1)c1ccc(Br)s1 (stereo not drawn) | i | nt | nt | i | nt | i
COCCOC(=O)c1c(C)nc(SCC(=O)Nc2cccc3ccccc23)c(C#N)c1-c1ccco1 | i | i | i | 7.9µM | i | i
Cc1ccc(NC(=S)Nc2cccc3cnccc23)cc1 | 27µM | ? | i | 45µM | ? | ?
Cc1nn2c3c(cnc2c1-c1ccccc1)C(=O)CC(c1ccco1)C3 (stereo not drawn) | i | i | i | 89µM | i | i
COc1cc(C(=S)N2CCOCC2)ccc1OC(=O)c1cccc(C)c1 | ? | nt | nt | 79.4µM | nt | i
OCC1(CCc2ccccc2)CCN(Cc2cnc(N3CCCC3)s2)CC1 | i | i | i | 50µM | i | i
Cc1ccc(NC(=O)Cn2c(O)c(N=NC(=O)c3cc4ccccc4cc3O)c3ccccc32)cc1 | i | ? | i | i | i | i
COC(=O)c1[nH]c2cc(OC)c(OC)cc2c1NC(=O)Oc1ccccc1 | i | ? | i | 45µM | i | i
Cc1ccc(-c2ccc(/C=C/C(=O)c3ccccc3)o2)cc1 | i | 13µM | i | 11µM | i | i
O=C(Oc1ccc(Br)cc1C(=S)N1CCOCC1)c1ccccc1 | i | nt | nt | i | nt | i
O=C(Nc1ccccc1C(F)(F)F)c1c(F)cccc1Cl | 30µM | i | i | i | i | i
CC(C)c1ccc(/C=C/C2=NNC(=O)CC2)cc1 | 9.5µM | i | i | i | i | ?
COc1cc(O)c(C(=O)/C=C/c2ccc(OC)c(O)c2)c(OC)c1 | nt | 3.2µM | ? | i | i | ?
CCCc1[nH]nc2c1C(c1ccc(OC(=O)N3CCOCC3)c(OC)c1)C(C#N)=C(N)O2 (stereo not drawn) | ? | i | i | i | i | i
CC1=C(C(=O)N2CCCCCC2)CC(CC(=O)NC2CCCC2)C(=O)N1Cc1ccccc1 (stereo not drawn) | i | nt | nt | nt | nt | nt
C=CCOC(=O)N[C@@H](c1cccs1)C(C(C)=O)C(C)=O | nt | i | i | i | i | i
COc1ccc(-n2ccnc2SCC(=O)c2c(N)n(C3CC3)c(=O)[nH]c2=O)cc1 | i | nt | nt | nt | nt | nt
SMILES | PLK1 PBD inh | Tau ThT inhib | Tau fluor counter | Sfp inh | Tau fibril FP | VDR inh
Cc1ccccc1OCC(=O)NCC(=O)OCC(=O)c1ccc(F)cc1 | nt | nt | nt | nt | nt | i
Cn1cc(/C=N/NC(=O)c2cc3cc(Br)ccc3o2)c2ccccc21 | i | nt | i | i | i | i
O=C(CC(NC(=O)C(F)(F)F)c1ccccc1)Nc1nnc(CCc2ccccc2)s1 (stereo not drawn) | ? | i | i | 17.8µM | i | i
Cc1cc(C)c(C#N)c(Nc2ccccc2Cl)n1 | i | i | i | i | i | i
O=C(c1ccccc1)N1CCn2c1nc1ccccc12 | 26.7µM | i | i | i | i | ?
CCCC(=O)N1CCCC(c2nc(-c3cccs3)no2)C1 (stereo not drawn) | 30µM | i | i | i | i | i
